Data as given in PubChem BioAssay (NCATS).
Results filed as inconclusive are left out. Calls of active or inactive are those of the source. Calls follow the shape of the dose curve; as a rule, active = well fitted curve in the direction sought with a large enough effect; inconclusive = small, poorly fitted or top-dose-only effect, or another doubt; inactive = no such curve, though single readings can be large; an effect the other way counts as inactive or inconclusive.

Columns and labels:
[1] = Cellular Toxicity (caspase-3) BJ (AID 658); conditions: BJ fibroblasts, luminescence; Potency: caspase-3 activation; series mostly up to 91.7 µM
How it was run: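 Readout: Caspase-Glo 3/7 luminescence increase in BJ cells after 16 hr treatment at 37 °C. Staurosporine and tamoxifen served as positive controls; AC50 values came from Hill modelling of data normalized to DMSO and 10 uM staurosporine.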

[2] = Cellular Toxicity (caspase-3) MRC-5 (AID 659); conditions: MRC-5 cells, luminescence, normalized: DMSO 0%, 10 µM staurosporine 100%; series mostly up to 91.7 µM
How it was run: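 Concentration-dependent caspase 3/7 activation is measured in human normal lung fibroblasts (MRC-5) following 16-hour treatment. AC50 values come from standard Hill-equation modeling of luminescence normalized to DMSO and 10 uM staurosporine.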

[3] = Cellular Toxicity (caspase-3) Mesangial (AID 660); conditions: mesangial cells, normalized: DMSO 0%, 100 µM tamoxifen 100%; series mostly up to 91.7 µM;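 also: cells exposed to compound for 16 h before the caspase read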
How it was run: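 Human renal glomerular mesangial cells (1000/well) were treated with compounds for 16 h at 37 °C in complete medium, then caspase 3/7 activity was read by Caspase-Glo luminescence. Data were normalized to DMSO and 100 uM tamoxifen; AC50 from Hill fits.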

[4] = Cellular Toxicity (caspase-3) H-4-II-E (AID 663); conditions: H-4-II-E rat hepatoma; Potency: caspase-3 activation; series mostly up to 92.2 µM;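 also: cells exposed to compound for 16 hr before readout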
How it was run: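 Apoptosis induction is scored as increased luminescence from caspase 3/7 substrate cleavage in rat hepatoma H-4-II-E cells exposed to compound for 16 hr. Activity is scaled between DMSO and 100 uM tamoxifen.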

[5] = Cellular Toxicity (caspase-3) Hek293 (AID 664); conditions: HEK293 caspase-3 activation, DMSO = 0%, 100 µM tamoxifen = 100%; at 92.2 µM (top of the series);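 also: cells exposed to compound for 16 h at 37 °C before readout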
How it was run: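 HEK293 cells were exposed to compounds in complete medium for 16 hr at 37 °C, then caspase-3/7 activity was read by Caspase-Glo 3/7 luminescence after 20 min at room temperature. Data normalized to DMSO and 100 uM tamoxifen; AC50 from Hill fits.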

[6] = Cellular Toxicity (caspase-3) N2a (AID 665); conditions: N2a cells, luminescence, normalized: DMSO 0%, 10 µM staurosporine 100%; series mostly up to 92.2 µM;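 also: compound exposure lasted 16 h at 37 °C before readout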
How it was run: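 Mouse N2a neuroblastoma cells (1500/well) were treated with compounds for 16 h at 37 °C, then caspase-3/7 activity was read by Caspase-Glo luminescence after 1 h at room temperature. Data were normalized to DMSO and 10 uM staurosporine; AC50 from Hill fits.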

[7] = Cellular Toxicity (caspase-3) NIH 3T3 (AID 666); conditions: NIH 3T3 caspase-3 activation, apoptosis/toxicity, 0% DMSO, 100% is 100 µM tamoxifen; series mostly up to 92.2 µM;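 also: 0% = DMSO basal and 100% = 100 µM tamoxifen stimulation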
How it was run: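 Mouse NIH 3T3 fibroblasts (1000 cells/well) were treated with compound for 16 hr at 37°C in complete medium; caspase-3/7 activity was read by Caspase-Glo luminescence. Normalized to DMSO and 100 uM tamoxifen; AC50 from Hill fits.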

[8] = Cellular Toxicity (caspase-3) Renal Proximal Tubule (AID 667); conditions: renal proximal tubule cells, primary cells freshly taken from rat; Potency: caspase-3 activation; series mostly up to 91.7 µM;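 also: cells exposed to compound for 16 hours at 37 °C before detection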
How it was run: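 Luminescent caspase 3/7 signal from peptide-aminoluciferin cleavage measures apoptosis in freshly isolated rat kidney proximal tubule cells after 16 h compound exposure. Concentration-response data are normalized to DMSO and 10 uM staurosporine, and AC50 values come from Hill equation fits.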

[9] = target: Cytochrome P450 2C9 (Homo sapiens) (UniProt P11712); test: qHTS Assay for Inhibitors and Substrates of Cytochrome P450 2C9 (AID 883); conditions: recombinant CYP2C9, luciferin-H luminescence, 60 min; series mostly up to 11.4 µM; also: % is scaled to controls: 0 for no effect and ±100 for the full control effect; nearly all actives have a fitted effect of over 60% in size
How it was run: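 Inhibition of CYP2C9 is scored as loss of luminescence, with 57uM sulphaphenazole defining 100% inhibition. Substrate Luciferin-H is used at 100uM, equal to its KM; enzyme at 10nM in 25mM KPO4, 60 min at 37C with NADPH regeneration.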

[10] = target: Cytochrome P450 3A4 (Homo sapiens) (UniProt P08684); test: qHTS Assay for Activators of Cytochrome P450 3A4 (AID 885); conditions: recombinant CYP3A4, Luciferin-PPXE luminescence, 60 min; series mostly up to 11.4 µM; also: nearly all actives have a fitted effect of over 65% in size
How it was run: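 20nM CYP3A4 + 25uM Luciferin-PPXE (=KM), 200mM KPO4; cpd 10 min RT; NADPH regen, 60 min RT; stop w/ detection buffer, 20 min; luminescence. Normalized to 57 uM ketoconazole.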

[11] = target: Cytochrome P450 2D6 (Homo sapiens) (UniProt P10635); test: qHTS Assay for Inhibitors and Substrates of Cytochrome P450 2D6 (AID 891); conditions: recombinant CYP2D6, luciferin-ME EGE luminescence; series mostly up to 11.4 µM;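 also: luciferin methyl ether substrate demethylated by CYP2D6 with NADPH regeneration; % is scaled to controls: 0 for no effect and ±100 for the full control effect; nearly all actives have a fitted effect of over 60% in size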
How it was run: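 Human CYP2D6 (5 nM) with 30 uM Luciferin-ME EGE (at Km) in 100 mM KPO4, compound preincubated 10 min, then NADPH regeneration system for 60 min at room temperature. Luciferin read by luminescence; normalized to 1.43 uM quinidine.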

[12] = target: Cytochrome P450 2C19 (Homo sapiens) (UniProt P33261); test: qHTS Assay for Inhibitors and Substrates of Cytochrome P450 2C19 (AID 899); conditions: recombinant CYP2C19, luciferin-H EGE luminescence; series mostly up to 11.4 µM; also: % is scaled to controls: 0 for no effect and ±100 for the full control effect; nearly all actives have a fitted effect of over 60% in size
How it was run: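 5nM enzyme + 10uM Luciferin-H EGE (=KM), 50mM KPO4; cpd pin-transferred, 10 min 37C; NADPH regen, 60 min 37C; stopped w/ luciferin detection reagent, 20 min; luminescence. Normalized to 57uM ketoconazole (AC100).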

[13] = Cell Viability - LYMP2-001 (AID 921); conditions: LYMP2-001 lymphoblastoid cell viability; series mostly up to 92.2 µM;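 also: 0% = DMSO only and full inhibition = tetraoctylammonium bromide control wells; nearly all actives have a fitted effect of over 70% in size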
How it was run: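 CellTiter-Glo luminescence (intracellular ATP) after 24 hr compound exposure at 37 C, 2500 lymphoblastoid cells/well in complete medium. AC50 fitted with standard Hill equation; tetraoctylammonium bromide positive control.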

[14] = MultiTox-Fluor Cytotoxicity Assay - LYMP1-001 - Dead Cells (AID 946); conditions: LYMP1-001 lymphoblastoid cells, dead-cell protease fluorescence; series mostly up to 92.2 µM;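 also: 0% = DMSO and 100% = tetraoctylammonium bromide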
How it was run: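 AC50 from Hill fit of concentration-response; data normalized to DMSO (basal) and 15 uM tetraoctylammonium bromide (100%). LYMP1-001 lymphoblastoid cells, 2500/well, 16 hr compound at 37 C; dead-cell protease fluorescence, Ex/Em 485/520.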

[15] = MultiTox-Fluor Cytotoxicity Assay - LYMP1-001 - Live Cells (AID 947); conditions: LYMP1-001 lymphoblastoid cells, live-cell protease fluorescence viability; series mostly up to 92.2 µM;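 also: 0% = DMSO only and full inhibition = tetraoctylammonium bromide control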
[16] = Cell Viability - LYMP1-002 - Assay at 16 hr (AID 948); conditions: LYMP1-002 lymphoblastoid cell viability; series mostly up to 92.2 µM;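 also: 0% = DMSO alone and full effect = 92 µM tetraoctylammonium bromide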
How it was run: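 LYMP1-002 human lymphoblastoid cells, 2500/well; 5 hr 37 C; cpd 16 hr 37 C; CellTiter-Glo 30 min RT; luminescence (ATP). Concentration-response, Hill-fit AC50. Pos ctrl tetraoctylammonium bromide.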

[17] = MultiTox-Fluor Cytotoxicity Assay - LYMP1-002 - Live Cells (AID 955); conditions: LYMP1-002 lymphoblastoid live-cell protease fluorescence viability; series mostly up to 46.1 µM; also: % is scaled to controls: 0 for no effect and ±100 for the full control effect
How it was run: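 Human lymphoblastoid LYMP1-002 cells, 2500/well in complete medium, rested 5 hr at 37 C, then exposed to compounds for 16 hr at 37 C. Live-cell protease cleavage of GF-AFC read by fluorescence (Ex/Em 405/510) after 60 min at room temperature; AC50 from Hill fits.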

[18] = MultiTox-Fluor Cytotoxicity Assay - LYMP1-003 - Dead Cells (AID 961); conditions: LYMP1-003 lymphoblastoid cells, dead-cell protease fluorescence; series mostly up to 92.2 µM;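 also: 0% = DMSO and 100% = tetraoctylammonium bromide; nearly all actives have a fitted effect of over 70% in size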
How it was run: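 Human lymphoblastoid LYMP1-003 cells (2500/well) were treated with compounds for 16 hr at 37 C in complete medium. Dead-cell protease release was read by bis-AAF-R110 fluorescence (Ex/Em 485/520). AC50 came from Hill fits, normalized to DMSO and 15 uM tetraoctylammonium bromide.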

[19] = MultiTox-Fluor Cytotoxicity Assay - LYMP1-003 - Live Cells (AID 962); conditions: LYMP1-003 lymphoblastoid cells, MultiTox-Fluor live-cell protease fluorescence; series mostly up to 92.2 µM;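 also: 0% = DMSO only and full loss = 92 µM tetraoctylammonium bromide; cytotoxic hits lower the live-cell protease signal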
How it was run: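 LYMP1-003 human lymphoblastoid cells (2500/well) in complete medium were preincubated 5 hr at 37 C, then exposed to compounds for 16 hr at 37 C. Live-cell protease cleavage of GF-AFC read by fluorescence (Ex/Em 405/510); AC50 from Hill fits.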

[20] = Cell Viability - LYMP1-003 - Assay at 24 hr (AID 963); conditions: LYMP1-003 lymphoblastoid cell viability; series mostly up to 92.2 µM;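 also: plate controls were DMSO only for no effect and tetraoctylammonium bromide positive control for full effect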
How it was run: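 Human lymphoblastoid LYMP1-003 cells (2500/well) were rested 5 hr at 37 C, then exposed to compounds in complete medium for 24 hr at 37 C. Cellular ATP was quantified by CellTiter-Glo luminescence, and AC50 values came from Hill fits of concentration-response data.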

[21] = Cell Viability - LYMP1-003 - Assay at 40 hr (AID 964); conditions: LYMP1-003 lymphoblastoid viability; series mostly up to 92.2 µM; also: % is scaled to controls: 0 for no effect and ±100 for the full control effect; nearly all actives have a fitted effect of over 60% in size
How it was run: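 Human lymphoblastoid LYMP1-003 cells, 2500/well in complete medium, rested 5 hr at 37 C, then exposed to compounds for 40 hr at 37 C. Viability read as intracellular ATP by CellTiter-Glo luminescence; AC50 from Hill fits of concentration-response data.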

[22] = Cell Viability - LYMP2-003 (AID 965); conditions: LYMP2-003 lymphoblastoid cell viability; series mostly up to 92.2 µM;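 also: cells exposed to compounds for 24 h before reading; 0% = DMSO only and full effect = 92 µM tetraoctylammonium bromide; nearly all actives have a fitted effect of over 50% in size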
How it was run: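 CellTiter-Glo luminescence (cellular ATP) after 24 h compound exposure at 37 C in complete medium; 2500 cells/well, 5 h settling beforehand. Concentration-response fitted to standard Hill equation for AC50. Tetraoctylammonium bromide served as positive control.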

[23] = Cell Viability - LYMP2-004 (AID 966); conditions: LYMP2-004 lymphoblastoid cell viability, qHTS; series mostly up to 92.2 µM;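 also: plate controls were DMSO only for no effect and tetraoctylammonium bromide control for full effect; nearly all actives have a fitted effect of over 65% in size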
How it was run: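 Human lymphoblastoid cells (2500/well) in complete medium were treated with compounds for 24 hr at 37 C, then intracellular ATP was measured by CellTiter-Glo luminescence. AC50 values came from Hill-equation fits of concentration-response data.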

[24] = Cell Viability - LYMP2-005 (AID 967); conditions: LYMP2-005 lymphoblastoid cell viability; series mostly up to 92.2 µM;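 also: plate controls were DMSO only for no effect and 92 µM tetraoctylammonium bromide control for full effect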
How it was run: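 Steps: seed 2500 LYMP2-005 cells/well, incubate 5 h at 37 C, add compound, incubate 24 h at 37 C, add CellTiter-Glo, wait 30 min at RT, read luminescence. Concentration-response data fitted to Hill equation for AC50.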

[25] = Cell Viability - LYMP2-009 (AID 968); conditions: LYMP2-009 lymphoblastoid cell viability; series mostly up to 92.2 µM;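 also: 0% = DMSO alone and the full-kill end = tetraoctylammonium bromide at 92 µM; nearly all actives have a fitted effect of over 55% in size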
[26] = Cell Viability - LYMP2-011 (AID 969); conditions: LYMP2-011 lymphoblastoid cells viability; series mostly up to 92.2 µM
How it was run: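 Human lymphoblastoid cells (2500/well) were plated in complete medium, preincubated 5 hr at 37 C, then exposed to compounds for 24 hr at 37 C. Intracellular ATP was read by CellTiter-Glo luminescence, and AC50 came from Hill-equation concentration-response fits.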

Cytochrome P450 2D6 (Homo sapiens), sequence (P10635 whole entry, looked up): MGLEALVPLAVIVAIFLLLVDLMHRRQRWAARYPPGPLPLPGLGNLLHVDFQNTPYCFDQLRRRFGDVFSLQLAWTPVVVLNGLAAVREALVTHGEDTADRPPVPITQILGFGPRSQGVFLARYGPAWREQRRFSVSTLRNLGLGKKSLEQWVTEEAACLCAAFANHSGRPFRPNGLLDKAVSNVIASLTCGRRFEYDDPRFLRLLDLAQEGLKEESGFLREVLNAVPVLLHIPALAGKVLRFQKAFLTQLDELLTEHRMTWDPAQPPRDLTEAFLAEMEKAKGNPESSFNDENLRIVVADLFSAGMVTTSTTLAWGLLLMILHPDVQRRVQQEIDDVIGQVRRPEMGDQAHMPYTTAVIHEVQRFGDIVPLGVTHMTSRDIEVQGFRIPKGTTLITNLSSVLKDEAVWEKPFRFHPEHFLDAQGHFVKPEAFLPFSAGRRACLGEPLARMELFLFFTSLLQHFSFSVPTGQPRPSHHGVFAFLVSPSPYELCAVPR
Cytochrome P450 2C9 (Homo sapiens), sequence (P11712 whole entry, looked up): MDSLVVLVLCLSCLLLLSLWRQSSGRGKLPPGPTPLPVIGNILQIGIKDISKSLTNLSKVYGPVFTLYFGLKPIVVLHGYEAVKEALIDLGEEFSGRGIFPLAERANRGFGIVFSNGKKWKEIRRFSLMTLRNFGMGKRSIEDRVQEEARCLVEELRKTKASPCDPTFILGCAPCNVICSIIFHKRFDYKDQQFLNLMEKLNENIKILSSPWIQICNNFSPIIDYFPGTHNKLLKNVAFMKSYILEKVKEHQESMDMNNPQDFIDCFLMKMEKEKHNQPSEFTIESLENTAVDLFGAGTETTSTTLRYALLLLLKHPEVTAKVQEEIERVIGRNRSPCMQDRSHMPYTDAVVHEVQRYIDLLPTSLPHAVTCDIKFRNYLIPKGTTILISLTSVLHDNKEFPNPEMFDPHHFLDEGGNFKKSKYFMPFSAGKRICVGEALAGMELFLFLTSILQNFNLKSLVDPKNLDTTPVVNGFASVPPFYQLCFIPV
Cytochrome P450 2C19 (Homo sapiens), sequence (P33261 whole entry, looked up): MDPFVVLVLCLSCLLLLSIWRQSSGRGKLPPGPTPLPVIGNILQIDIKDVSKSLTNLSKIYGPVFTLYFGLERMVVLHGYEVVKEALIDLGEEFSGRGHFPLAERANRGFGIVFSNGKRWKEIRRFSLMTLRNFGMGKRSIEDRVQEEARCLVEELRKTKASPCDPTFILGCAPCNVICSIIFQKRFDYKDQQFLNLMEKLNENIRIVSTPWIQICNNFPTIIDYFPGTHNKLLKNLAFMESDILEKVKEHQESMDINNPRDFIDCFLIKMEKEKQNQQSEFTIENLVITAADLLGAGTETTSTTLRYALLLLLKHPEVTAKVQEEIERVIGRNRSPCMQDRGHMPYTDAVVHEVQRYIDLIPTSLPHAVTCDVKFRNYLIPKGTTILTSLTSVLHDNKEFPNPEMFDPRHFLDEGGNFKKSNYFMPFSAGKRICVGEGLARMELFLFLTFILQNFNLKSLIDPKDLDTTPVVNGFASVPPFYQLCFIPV
Cytochrome P450 3A4 (Homo sapiens), sequence (P08684 whole entry, looked up): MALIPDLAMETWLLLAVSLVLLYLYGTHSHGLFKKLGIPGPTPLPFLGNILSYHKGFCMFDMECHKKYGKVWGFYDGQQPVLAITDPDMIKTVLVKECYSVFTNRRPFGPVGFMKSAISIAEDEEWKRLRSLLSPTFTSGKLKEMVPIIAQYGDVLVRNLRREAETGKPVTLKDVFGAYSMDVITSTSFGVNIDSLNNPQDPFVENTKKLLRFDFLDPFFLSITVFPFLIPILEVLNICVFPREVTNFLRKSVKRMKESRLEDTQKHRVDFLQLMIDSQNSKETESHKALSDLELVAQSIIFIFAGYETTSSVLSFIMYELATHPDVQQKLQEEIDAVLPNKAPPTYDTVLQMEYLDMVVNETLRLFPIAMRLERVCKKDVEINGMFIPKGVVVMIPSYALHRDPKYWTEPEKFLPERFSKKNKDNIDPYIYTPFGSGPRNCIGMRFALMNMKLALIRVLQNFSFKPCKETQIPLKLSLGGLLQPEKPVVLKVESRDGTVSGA

CC(CCC(=O)O)(c1ccc(O)cc1)c1ccc(O)cc1
inactive: Potency [1] | outcome [2] | outcome [3] | Potency [4] | caspase-3 activation [5] 1.18% | outcome [6] | outcome [7] | Potency [8] | Potency [9] | Potency [10] | Potency [11] | Potency [12] | Potency [13] | Potency [14] | Potency [15] | Potency [16] | outcome [17] | Potency [18] | Potency [19] | Potency [20] | Potency [21] | Potency [22] | Potency [23] | Potency [24] | Potency [25] | Potency [26]
